Source: PubChem BioAssay AID1347414 (National Center for Advancing Translational Sciences (NCATS), 2020)
Records with an inconclusive call do not appear. Active and inactive are the calls of the source. Calls come from the whole dose curve; as a rule, active = well fitted inhibition curve with a large enough effect; inconclusive = small, poorly fitted or top-dose-only effect; inactive = no such curve, though single readings can be large or run the other way. Numbered stars: 1 amine (or outer) side, 2 acyl side, 3 side chain; on linkers, the order of the positions; unused ones are H or OH. Bridge positions count the residues as written; N and C are the ends. Square brackets hold non-standard residues; d marks the D form. Peptide text beside a SMILES is read from it. I, II: the chains in the order shown. Actinocin(9to1) = Cc1c2oc3c(C)ccc(C(=O)[*:1])c3nc-2c(C(=O)[*:2])c(N)c1=O; NMeV = CN[C@H](C(=O)O)C(C)C; Sar = CNCC(=O)O

assay: qHTS to identify inhibitors of the type 1 interferon - major histocompatibility complex class I in skeletal muscle: Secondary screen by immunofluorescence; settings: C25cl48 myoblasts, IFN-b induced HLA-ABC immunofluorescence, 24 h; series mostly up to 49.8 µM; activity change, negative = inhibition: at the top concentration; note: nearly all actives have a fitted effect of over 70% in size;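 for activity change, negative = inhibition: digitonin at 100 µM served as the cytotoxic control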
Outline: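 Immortalized human myoblasts C25cl48 were stimulated with 4.0 ng/ml IFN-beta and exposed to an 11-point 1:3 compound titration, top 50 uM, for 24 h at 37 C. They were then fixed and immunostained for HLA-ABC, and quantified by laser scanning cytometry.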
% is set by controls: 0 for no effect and ±100 for the full control effect; potency is the fitted concentration of half-maximal effect.

Row | Structure (SMILES) | Potency | activity change, negative = inhibition
1 | Cc1ncc(-c2ccnc(Nc3ccc(S(C)(=O)=O)cc3)n2)n1C(C)C | 0.914 µM (active) | 
2 | Cc1c2oc3c(C)ccc(C(=O)N[C@@H]4C(=O)N[C@H](C(C)C)C(=O)N5CCC[C@H]5C(=O)N(C)CC(=O)N(C)[C@@H](C(C)C)C(=O)O[C@@H]4C)c3nc-2c(C(=O)N[C@@H]2C(=O)N[C@H](C(C)C)C(=O)N3CCC[C@H]3C(=O)N(C)CC(=O)N(C)[C@@H](C(C)C)C(=O)O[C@@H]2C)c(N)c1=O (I: T[dV]P[Sar][NMeV] / II: T[dV]P[Sar][NMeV]; ester I:1-I:C, II:1-II:C; linker I:N-II:N via Actinocin(9to1)) | 0.0576 µM (active) | 
3 | CC(=O)c1cnc2ccc(-c3cc(Cl)c(O)c(Cl)c3)nc2c1NC1CCC(CN(C)C)CC1 (centres undefined) | 0.0458 µM (active) | 
4 | CCOC(=O)C1=C(C)NC2=C(C(=O)CC(C)(C)C2)C1c1ccc(-c2ccccc2)cc1 (centres undefined) |  | 13.7% (inactive)
5 | CC(=O)Nc1ccc([C@H](C)C(=O)Nc2ncc(C(C)C)s2)cc1 | 1.62 µM (active) | 
6 | CN(C)C/C=C/C(=O)Nc1ccc(C(=O)N2CCC[C@@H](Nc3ncc(Cl)c(-c4c[nH]c5ccccc45)n3)C2)cc1 | 0.23 µM (active) | 
7 | COc1ccc(F)c(F)c1C(=O)c1cnc(NC2CCN(S(C)(=O)=O)CC2)nc1N | 0.914 µM (active) | 
8 | COc1cccc2c1C(=O)c1c(O)c3c(c(O)c1C2=O)C[C@@](O)(C(=O)CO)C[C@@H]3O[C@H]1C[C@H](N)[C@H](O)[C@H](C)O1 | 0.23 µM (active) | 
9 | CO[C@@H]1[C@@H](O)[C@H](O)[C@@H](n2c3c(Cl)cccc3c3c4c(c5c6cccc(Cl)c6[nH]c5c32)C(=O)NC4=O)O[C@H]1CO |  | 2.3% (inactive)
